Test results: PubChem BioAssay (NCATS)
Results filed as inconclusive are left out. Entries that show only a call come without a potency. Activity calls are given as the source filed them. Calls follow the shape of the dose curve; as a rule, active = well fitted inhibition curve with a large enough effect; inconclusive = small, poorly fitted or top-dose-only effect; inactive = no such curve, though single readings can be large or run the other way.

Each compound was assayed against Cytochrome P450 3A7 (Homo sapiens) (UniProt P24462) (assay: Cytochrome P450 family 3 subfamily A member 7 (CYP3A7) small molecule antagonists: luciferase biochemical qHTS assay (AID 1963596; also: nearly all actives have a fitted effect of over 40% in size)). Conditions: P450-Glo CYP3A7 enzyme luminescence, 1 h; series mostly up to 57.4 µM.
In short: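 Luminescence read-out (relative luminescence units) after 20 min with detection reagent, which stops the reaction. Enzyme, proluciferin substrate and compound preincubated 10 min, RT; NADPH regeneration system then started 1 h reaction. Ketoconazole as positive control.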
Potency is read from the fitted curve at half-maximal effect.

Chain of Cytochrome P450 3A7 (Homo sapiens) (P24462 whole entry, looked up): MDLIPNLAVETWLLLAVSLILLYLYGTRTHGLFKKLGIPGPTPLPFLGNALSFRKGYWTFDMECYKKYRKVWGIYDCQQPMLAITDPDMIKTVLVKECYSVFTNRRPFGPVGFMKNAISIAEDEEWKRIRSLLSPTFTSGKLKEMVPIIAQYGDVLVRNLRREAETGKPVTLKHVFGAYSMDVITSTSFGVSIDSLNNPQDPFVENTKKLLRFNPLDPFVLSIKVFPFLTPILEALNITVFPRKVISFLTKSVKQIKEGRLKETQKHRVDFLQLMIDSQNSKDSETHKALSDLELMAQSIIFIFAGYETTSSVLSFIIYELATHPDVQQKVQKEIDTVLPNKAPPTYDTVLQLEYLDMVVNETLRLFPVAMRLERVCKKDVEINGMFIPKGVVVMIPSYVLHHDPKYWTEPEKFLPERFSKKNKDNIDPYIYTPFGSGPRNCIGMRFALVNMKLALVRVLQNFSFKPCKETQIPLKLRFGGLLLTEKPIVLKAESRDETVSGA

Row | SMILES | Potency
1 | CC(C)(C)CCN1C[C@@H]2C(CNC(=O)c3cc(Cl)cc(Cl)c3)[C@@H]2C1 (stereo not given in full) | inactive
2 | CC1=CC(O)=NS(=O)(=O)O1 | inactive
3 | O=C(Nc1cccc(C2=NCCN2)c1)Nc1cccc(C2=NCCN2)c1 | inactive
4 | CCCCCCCCNC(C)C(O)c1ccc(SC(C)C)cc1 (stereo not given) | inactive
5 | CCn1c(N)c(C(=O)NC)c(=O)c2ccc(C#C[C@@](C)(O)COC)nc21 | inactive
6 | C[S+](=O)([O-])Nc1ccc(-c2ccc3nc(-c4cccc(OC(F)(F)F)c4)[nH]c3c2)cc1 | inactive
7 | COc1cc(C(=O)NC(=S)Nc2cccc(NC(=O)c3ccccc3)c2)cc(OC)c1OC | inactive
8 | CN(C)CC1CCOC1(c1ccccc1)c1ccccc1 (stereo not given) | inactive
9 | CCC(Cc1c(I)cc(I)c(O)c1I)C(=O)O (stereo not given) | 16.9 µM (active)
10 | Cc1ccccc1NC(=O)Nc1ccc(CN2C(=O)N([C@@H](CC(C)C)C(=O)N[C@@H](CC(=O)O)c3ccccc3)C(=O)C2(C)C)cc1 | inactive
11 | CC(=O)Nc1ccc(C)cc1-c1nc2ccccc2n(CC(=O)Nc2cc(Cl)ccc2C)c1=O | inactive
12 | CCOc1ccc(S(=O)(=O)O)c2cccnc12 | inactive
13 | CO/N=C(/C(=O)N[C@@H]1C(=O)N2C(C(=O)O)=C(Cn3nnc(C)n3)CS[C@H]12)c1csc(N)n1 | inactive
14 | COc1ccccc1C(=O)Nc1cccc(NC(=O)c2cccc(C)c2)c1 | inactive
15 | O=C(CO)[C@@H](O)[C@H](O)[C@@H](O)C(=O)O | inactive
16 | Cc1nc2sc(C(=O)NCc3ccncc3)c(N)c2c(C)c1Cl | inactive
17 | Nc1ncnc2c1c(-c1ccc(Cl)cc1)nn2-c1cccc(-c2cnnn2Cc2cccc(-c3ccccc3)c2)c1 | inactive
18 | COc1ccc(-c2nc3n(n2)C(c2ccc(OC)c(OC)c2)C(C(=O)Nc2cccnc2)=C(C)N3)cc1 (stereo not given) | inactive
19 | N#C/C(=C/c1ccccc1Cl)c1nc2ccccc2c(=O)[nH]1 | inactive
20 | Cc1ccc(-n2c(SCc3cccc(F)c3)nc3[nH]ncc3c2=O)cc1C | inactive

Row | SMILES | Potency
21 | O=C(CSc1nc(-c2ccc(F)cc2)nc2c1Cc1ccccc1O2)Nc1cccc(C(=O)O)c1 | inactive
22 | COc1ccc(-n2[nH]c3c(cnc4ccccc43)c2=O)cc1 | inactive
23 | O=S(O)CO | inactive
24 | CO/N=C(\C(=O)N[C@@H]1C(=O)N2C(C(=O)O)=C(COC(C)=O)CS[C@H]12)c1csc(N)n1 | inactive
25 | CC(C)c1cccc2c(-c3ccccc3)cc(-c3ccc(-c4ccc(C(=O)O)cc4)[nH]3)nc12 | inactive
26 | COC(=O)c1c(-c2ccc(Cl)cc2)noc1N1CCN(c2ccccc2OC)CC1 | inactive
27 | Cc1cc(C)cc(NC(=O)Cn2c(=O)n(-c3ccc(C)c(C)c3)c(=O)c3oc4ccccc4c32)c1 | inactive
28 | CN(C)c1ccc(C(=C2C=CC(=[N+](C)C)C=C2)c2c(O)c(S(=O)(=O)[O-])cc3cc(S(=O)(=O)O)ccc23)cc1 | inactive
29 | CC1(O)CCC(C(C)(C)O)CC1 (stereo not given) | inactive
30 | CN1CC2CN(c3ccc4oc5ccccc5c(=O)c4c3)CC2C1 (stereo not given) | inactive
31 | COc1cc(Cc2cnc(N)nc2N)c(C(C)C)cc1OC | inactive
32 | Cc1ccc(-c2nnc(Nc3ccccc3)c3ccccc23)cc1S(=O)(=O)NCc1nc2ccccc2[nH]1 | inactive
33 | COC(C)=O | inactive
34 | C=CCNc1nc(NCC=C)nc(N2CCN(C(c3ccc(F)cc3)c3ccc(F)cc3)CC2)n1 | inactive
35 | O=C(O)c1ccccc1NC(=O)N1CCC(c2ccccc2C(F)(F)F)CC1 | inactive
36 | Cc1cc(OCc2nc(-c3ccccc3Cl)cs2)ccc1OCC(=O)O | inactive
37 | COc1ccc(NC(=O)Cn2cc(C(=O)c3cccs3)c3ccccc32)cc1 | inactive
38 | CCC(=O)O | inactive
39 | O=S(=O)(O)Oc1ccc(C(c2ccc(OS(=O)(=O)O)cc2)c2ccccn2)cc1 | inactive
40 | N=C(N)n1cccn1 | inactive
